# In PubChem BioAssay AID652068 (The Scripps Research Institute Molecular Screening Center, 2013):
# Screen size: about 4,300 compounds; about 4,000 (93%) were called active. The set was probably picked from earlier hits. A selection follows. Values without a mark were called inactive.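 How the source made its calls: active means inhibition above its plate's cutoff, the mean test-well inhibition plus 3 SD (cut at about 4.8% in these data); inactive means the rest.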
# Test: displacement of TO-PRO-1 from CAG DNA duplex, counter-screen for rCAG RNA repeat binder project, biochemical, fluorescence, TO-PRO-1 dye, d(CAG) DNA oligo (AID 652068);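 further: 0% = DNA dye mix with DMSO and 100% = 100 µM mitoxantrone; hits displace the dye from DNA and so lower well fluorescence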
# Settings: d(CAG) DNA oligo TO-PRO-1 dye displacement, at 3 µM, active compounds read high
row,SMILES,inhibition
1,COc1cc(NC(=O)c2ccccc2NS(=O)(=O)c2ccc(Cl)s2)cc(OC)c1,46.6% (active)
2,NS(=O)(=O)c1ccc(NC2=CC(c3ccc(F)cc3)N(c3ccc(S(N)(=O)=O)cc3)C2=O)cc1 (stereo not drawn),15% (active)
3,O=C(Nc1cccc(F)c1)c1cc(-c2ccco2)nc2ccccc12,3.28%
4,CC(=O)Nc1ccc(S(=O)(=O)N(CCc2ccccc2)CC(=O)N/N=C/c2ccc(C(=O)O)cc2)cc1,5.27% (active)
5,CCn1c(SCC(=O)Nc2ccc(S(=O)(=O)Nc3onc(C)c3C)cc2)nnc1-c1ccccc1,6.29% (active)
6,Cc1ccc(C)c(Cn2nnc3c(=O)[nH]c(C(=O)Nc4ccc(F)cc4)nc32)c1,11.1% (active)
7,CC1(C(=O)NS(=O)(=O)c2ccc(C#N)cc2)CCN1C(=O)c1ccc(C2CCCCC2)cc1 (stereo not drawn),14.9% (active)
8,Cc1ccc(OCCC(=O)Nc2ccc(S(=O)(=O)Nc3nccs3)cc2)cc1,14.7% (active)
9,Cc1ccccc1OCC(=O)Nc1nnc(S(=O)(=O)N2CCCC2)s1,10.8% (active)
10,COc1ccc(NS(=O)(=O)c2cc(C(=O)Nc3ccccc3C(=O)O)ccc2C)cc1,18.6% (active)
11,Cc1oc2c(F)c(F)c(F)c(F)c2c1S(=O)(=O)Nc1cccc(C(F)(F)F)c1,13.1% (active)
12,COc1ccc(S(=O)(=O)/N=C2\C=C(NS(=O)(=O)c3ccccc3)C(=O)c3ccccc32)cc1,56.1% (active)
13,O=C(O)CCn1cc(/C=C/C(=O)c2ccc(Cl)cc2)c(-c2cccc(Br)c2)n1,53.6% (active)
14,Cc1c(C)c2c(OCC(=O)N[C@@H](C(=O)O)c3ccccc3)cc3c(c2oc1=O)CCC(C)(C)O3,12.5% (active)
15,Cc1oc2cc([N+](=O)[O-])c(O)c([N+](=O)[O-])c2c1C(=O)c1ccc(Br)cc1,15.8% (active)
16,CCOC(=O)c1c(NC(=O)C2CC=CCC2C(=O)O)sc(C)c1CC (stereo not drawn),5.11% (active)
17,CCOc1ccc(-n2c(O)c(/C=N/Nc3nnc(C)c(=O)[nH]3)c3ccccc3c2=O)cc1,22.9% (active)
18,Cc1ccc(S(=O)(=O)NCCC(c2ccccc2)c2ccccc2)cc1C(=O)O,5.44% (active)
19,Cc1ccc(-c2nn(-c3ccccc3)cc2/C=C2\SC(=S)N(CCCCCC(=O)O)C2=O)o1,28.4% (active)
20,O=C(O)c1cccc(NC(=O)c2cc(-c3cccc(Cl)c3)nc3ccccc23)c1,14.3% (active)
21,O=C(COc1ccc([N+](=O)[O-])cc1)Nc1cccc(C(=O)Nc2ccccc2C(=O)O)c1,24.8% (active)

row,SMILES,inhibition
1,Cc1sc(NC(=O)c2ccc3ncsc3c2)c(C(N)=O)c1C,7.12% (active)
2,O=C(N/N=C/c1cc(Cl)cc([N+](=O)[O-])c1O)C(O)(c1ccccc1)c1ccccc1,17.8% (active)
3,COc1ccc(OC)c(NC(=O)CSc2nc(-c3ccccc3)cc(=O)[nH]2)c1,5.74% (active)
4,Cc1ccccc1-c1ccc2c(c1)O[C@@H](CN(C)Cc1ccc(C(=O)O)cc1)[C@@H](C)CN([C@H](C)CO)S2(=O)=O,21.1% (active)
5,COc1ccc(/C=C/C(=O)c2ccc(NS(=O)(=O)c3ccc(C)cc3)cc2)cc1O,18.4% (active)
6,COc1ccc(-c2cc(=O)oc3cc(OCC(=O)N[C@@H](Cc4c[nH]c5ccccc45)C(=O)O)ccc23)cc1,26.4% (active)
7,Oc1c(Cl)cc(Cl)c(Cl)c1Cc1c(O)c(Cl)cc(Cl)c1Cl,76.5% (active)
8,CCOC(=O)C1Nc2ccc(C(F)(F)F)cc2C2C=CCC12 (stereo not drawn),9.84% (active)
9,Cc1cccc(OCC(=O)Nc2ccc(C(=O)O)cc2NC(=O)COc2cccc(C)c2)c1,11.1% (active)
10,O=C(N[C@@H](Cc1c[nH]c2ccccc12)C(=O)O)OCC1c2ccccc2-c2ccccc21,23.8% (active)
11,COc1cc(C(=O)Nn2c(O)c(C3=c4ccccc4=NC3=O)sc2=S)ccc1O,8.15% (active)
12,Cc1ccc(CSc2nc(-c3ccccc3)c(C#N)c(=O)[nH]2)cc1,28.7% (active)
13,Cc1ccc(CNC(=O)C2CCN(S(=O)(=O)c3ccc4nc5c(c(C(=O)O)c4c3)CC(C)CC5)CC2)cc1 (stereo not drawn),11.1% (active)
14,COc1cc(OC)c(S(=O)(=O)Nc2ccccc2C(=O)O)cc1S(=O)(=O)Nc1ccccc1C(=O)O,6.92% (active)
15,O=C(Nc1cccc(Cl)c1)Nc1ccccc1NS(=O)(=O)c1cccs1,9.83% (active)
16,Cc1ccc(-c2csc(C(C#N)=C(O)CN3CCN(C(=O)c4ccco4)CC3)n2)cc1,18.7% (active)
17,Cc1ccccc1-n1c(SCC(=O)Nc2cccc3ccccc23)nc(O)cc1=O,7.03% (active)
18,Cc1cc(NS(=O)(=O)c2ccc(NC(=O)CSc3nnc(-c4ccc(C(C)(C)C)cc4)n3Cc3ccco3)cc2)nc(C)n1,4.42% (active)
19,NS(=O)(=O)c1ccc(N=Nc2c(O)[nH]c3ccc(Br)cc23)cc1,9.96% (active)
20,COc1ccc(C(CNC(=O)c2cccc(S(=O)(=O)Nc3ccccc3Cl)c2)N2CCOCC2)cc1 (stereo not drawn),27.5% (active)
21,C=C1c2c(Cl)ccc(O)c2C(O)=C2C(=O)[C@]3(O)C(O)=C(C(N)=O)C(=O)[C@@H](N(C)C)[C@@H]3[C@@H](O)C12 (stereo partly drawn),38% (active)

row,SMILES,inhibition
1,Cc1cc(C(=O)N/N=C/c2ccc(O)c([N+](=O)[O-])c2)c(C)n1-c1ccc(F)cc1,14.8% (active)
2,Nc1cccc(-c2cc(-c3ccccc3)nc(-c3cccc(N)c3)n2)c1,6.95% (active)
3,C[C@H]([C@@H](O)[C@@H](O)[C@@H](C)C(C)(C)C)[C@H]1CC[C@H]2C3CC[C@H]4C[C@H](OS(=O)(=O)O)[C@@H](OS(=O)(=O)O)C[C@]4(C)[C@H]3CC[C@]12C (stereo partly drawn),61.2% (active)
4,COc1cc(/C=C2/C(=O)NN(c3cccc(Cl)c3)C2=O)cc(Br)c1O,9.22% (active)
5,COc1cccc(/C=N/Nc2ccc(S(=O)(=O)Nc3ccccc3C(=O)O)cc2[N+](=O)[O-])c1O,79.1% (active)
6,O=C(O)c1ccc(NC(=O)c2cn(-c3ccccc3)nc2-c2ccc(Cl)cc2)cc1,23.2% (active)
7,Cc1sc2nc(SCC(=O)c3ccc(O)c(O)c3)n(Cc3ccco3)c(=O)c2c1C,31.4% (active)
8,Cc1ccc(Cn2c(SCC(=O)N/N=C/c3ccccc3OCC(=O)O)nc3ccccc32)cc1,23% (active)
9,Cc1cc(/C=N/Nc2ccc([N+](=O)[O-])cn2)c(C)n1-c1cccc(C(=O)O)c1,10.4% (active)
10,O=C(NNC(=S)NC(=O)c1cn(-c2ccccc2)nc1-c1ccccc1)c1ccncc1,15.3% (active)
11,O=C(Nc1ccc(S(=O)(=O)Nc2nccs2)cc1)c1cc(-c2ccncc2)nc2ccccc12,29.6% (active)
12,Cc1ccc(NC(=O)CC2S/C(=N/N=C3\CCCc4ccccc43)NC2=O)cc1 (stereo not drawn),17.1% (active)
13,Cc1ccc(C(C)C)c(OCCSc2nc3ccccc3n2CC(=O)O)c1,10.7% (active)
14,Cc1noc(NS(=O)(=O)c2ccc(NC(=O)c3oc4ccc(F)cc4c3C)cc2)c1C,25.4% (active)
15,COC(=O)c1sccc1NC(=O)CSc1ccccc1NS(=O)(=O)c1cc(Cl)ccc1Cl,32.6% (active)
16,O=[N+]([O-])c1cc(Br)c(O)c(/C=N/Nc2nc3ccccc3s2)c1,83.5% (active)
17,COc1cc(C2CC(=O)N3CN(Cc4ccccc4)CSC3=C2C#N)ccc1OCc1ccccc1 (stereo not drawn),12.4% (active)
18,O=C(O)c1[nH]c2ccccc2c1C(c1cccc(O)c1)c1c(C(=O)O)[nH]c2ccccc12,12.6% (active)
19,CN(C(=O)COC(=O)c1cc(-c2ccco2)nc2ccccc12)C1CCS(=O)(=O)C1 (stereo not drawn),13.2% (active)
20,Cc1ccc(NC(=O)CSc2nc(CSc3ccc(C)cc3)cc(=O)[nH]2)cc1,16.7% (active)
21,COc1ccc(Br)cc1/C=N/Nc1ccc(S(=O)(=O)Nc2ccccc2C(=O)O)cc1[N+](=O)[O-],71.3% (active)

row,SMILES,inhibition
1,COc1ccc(OCC(=O)Nc2nnc(-c3ccco3)s2)cc1,8.39% (active)
2,CC[C@@H](C)[C@H](NC(=O)CCc1c(C)c2cc3c4c(oc3c(C)c2oc1=O)CCCC4)C(=O)O,14.9% (active)
3,Cc1cc(/C=C2/C(=N)N3C(=NC2=O)SN=C3S(C)(=O)=O)c(C)n1-c1ccccc1,53.2% (active)
4,Cc1c(CCC(=O)N[C@@H](CC(C)C)C(=O)O)c(=O)oc2c(C)c3oc4c(c3cc12)CCCC4,12.2% (active)
5,Cc1nnc(NC(=O)Nc2ccc(Cl)c(Cl)c2)s1,21.5% (active)
6,O=S(=O)(Nc1ccc(O)c2ccccc12)c1ccc(OC(F)(F)F)cc1,23.5% (active)
7,Cc1ccc(SC(CC(=O)c2ccc(C(C)(C)C)cc2)C(=O)O)cc1 (stereo not drawn),12.6% (active)
8,O=C(CCCN1C(=O)/C(=C\c2ccco2)SC1=S)Nc1cccc2ccccc12,13.7% (active)
9,COc1ccc(Cc2nnc(SCC(=O)Nc3ccc(C)c(Cl)c3)[nH]c2=O)cc1,24.4% (active)
10,Cc1ccc(N=C2NC(=O)/C(=C/C=C/c3ccco3)S2)cc1C,23.8% (active)
11,O=C(N/N=C/c1c(Cl)[nH]c2ccccc12)c1sc2ccccc2c1Cl,17.5% (active)
12,CCOc1cc(/C=C(\C#N)c2nc(-c3cccs3)c(NC(C)=O)s2)ccc1O,16.7% (active)
13,Fc1cccc(Cc2c(-c3cccc(Cl)c3)nc3ccc(Br)cn23)c1,12.8% (active)
14,O=C1/C(=C/c2ccc(F)cc2)SC(=S)N1NS(=O)(=O)c1ccccc1,11.9% (active)
15,CC(=O)N(c1ccc2oc(=O)sc2c1)S(=O)(=O)c1ccc(C)cc1,3.88%
16,COC(=O)c1c(NC(=O)C2CC(C)=C(C)CC2C(=O)O)sc2c1CCCCC2 (stereo not drawn),20.6% (active)
17,O=C(COC(=O)c1ccc(NS(=O)(=O)c2cccs2)cc1O)Nc1ccc(F)cc1,5.07% (active)
18,O=C(N/N=C/c1cccnc1)c1cc2ccccc2cc1O,4.9% (active)
19,CCCc1ccc(OCC(=O)NNC(=S)NC(=O)c2ccco2)cc1,14.4% (active)
20,Cc1ccccc1S(=O)(=O)N1[C@@H](c2cccc(Cl)c2)C(C(=O)O)=CC[C@H]1c1ccc(Cl)cc1,53.5% (active)
